The values that follow come from PubChem BioAssay.

Active and inactive are the calls of the source.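 Rule for the calls, unless noted: active = binding below the plate cutoff, the plate median minus 3 SD, with a reading above zero; inconclusive = below the plate cutoff but reading exactly zero; inactive = the rest.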

Assay [1] can be described thus: reduced mouse 2C T cell binding to pMHC/ICAM-1 vesicles – MLPCN validation set, flow cytometry, LFA-1/ICAM-1 modulator project, pilot screen (AID 2523;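 active = response below a set limit, under 55% cells CD8-positive and vesicle-bound, and CD8 cells' 90th-percentile brightness under 279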;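 for vesicle binding response: mean PE anti-B7-1 fluorescence of CD8+ cells relative to row control; 100% = QL9-loaded vesicles with DMSO vehicle in the same plate row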). To be noted: 2C mouse CD8+ T cells, at 7 µM, stronger effect = lower value; double positive events: measured here: CD8+/vesicle+ event percentage. For orientation: A flow cytometer gives signals particle by particle.
Assay [2] addresses Integrin beta-1 (Homo sapiens) + Integrin alpha-4 (Homo sapiens) (UniProt P13612+P05556). As to the kind of experiment: alpha4beta1 integrin LIBS antibody binding reduction – U937 cells, HUTS-21 mAb, flow cytometry, validation set, VLA-4 allosteric modulator project, pilot screen (AID 2674;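 active = inhibition above 50%, about 3 SD of the validation set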;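 note: antibody binding induced by the VLA-4 ligand LDV present at three times its Kd; 0% = LDV ligand with antibody and no compound and 100% = antibody without LDV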). Conditions: HUTS-21 LIBS mAb binding, at 6.7 µM, stronger effect = higher value, binding induced by LDV ligand.

Assay [3] is described as follows: calorie-restriction mimetic ROS inhibitors, yeast – validation compound set, pilot screen (AID 2706;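 active = superoxide response below 65% of plate, a cut near 3 SD across the whole screen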;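 note: yeast exposed to compound for one week at 30 degrees C before staining; 100% = mean of all compound wells on the same plate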). Conditions: S. cerevisiae aging, superoxide DHE fluorescence; at 10 µM, stronger effect = lower value.
For assay [4], the target named is Beta-adrenergic receptor kinase 1 (Homo sapiens) (UniProt P25098). Kind of assay: GRK2 binders displacing RNA aptamer, biochemical, validation, human GRK2, bead flow cytometry (AID 488806;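 active = aptamer binding inhibition above 30%, about 3 SD of noise from non-fluorescent compounds; inactive = inhibition at or below 30%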). Conditions: bead-bound GRK2, FAM-aptamer displacement, at 10 µM, stronger effect = higher value.
Sequence of Beta-adrenergic receptor kinase 1 (Homo sapiens) (P25098 whole entry, looked up): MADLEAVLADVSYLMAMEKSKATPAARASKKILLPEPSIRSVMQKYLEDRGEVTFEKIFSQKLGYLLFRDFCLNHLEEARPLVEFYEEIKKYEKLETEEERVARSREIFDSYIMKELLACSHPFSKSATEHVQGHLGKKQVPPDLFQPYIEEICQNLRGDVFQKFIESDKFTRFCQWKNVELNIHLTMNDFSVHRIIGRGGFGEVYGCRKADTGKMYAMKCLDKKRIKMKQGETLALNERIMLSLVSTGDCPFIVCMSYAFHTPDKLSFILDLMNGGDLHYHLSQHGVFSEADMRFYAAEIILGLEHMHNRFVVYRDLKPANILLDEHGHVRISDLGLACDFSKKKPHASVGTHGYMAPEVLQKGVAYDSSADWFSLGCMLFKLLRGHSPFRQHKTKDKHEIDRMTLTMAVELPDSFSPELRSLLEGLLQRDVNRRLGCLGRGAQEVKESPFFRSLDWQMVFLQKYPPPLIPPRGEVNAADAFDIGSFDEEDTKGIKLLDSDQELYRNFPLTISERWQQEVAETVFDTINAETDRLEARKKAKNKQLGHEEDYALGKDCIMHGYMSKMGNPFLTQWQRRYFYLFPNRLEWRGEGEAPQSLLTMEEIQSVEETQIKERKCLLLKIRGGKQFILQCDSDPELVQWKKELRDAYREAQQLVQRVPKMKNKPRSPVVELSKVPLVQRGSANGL
The target in assay [5] is Beta-2 adrenergic receptor (Homo sapiens) (UniProt P07550). Kind of assay: agonist-induced loss of surface beta2AR – cell-based, FAP fluorogen, flow cytometry, validation set, pilot screen (AID 504459;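 active = percent response above 42, roughly 3 SD of non-fluorescent test compounds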;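 note: agonist-driven loss of surface beta2AR via internalization measured by FAP dye flow cytometry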). To be noted: Am2.2-beta2AR cells, at 10 µM, stronger effect = higher value.
Sequence of Beta-2 adrenergic receptor (Homo sapiens) (P07550 whole entry, looked up): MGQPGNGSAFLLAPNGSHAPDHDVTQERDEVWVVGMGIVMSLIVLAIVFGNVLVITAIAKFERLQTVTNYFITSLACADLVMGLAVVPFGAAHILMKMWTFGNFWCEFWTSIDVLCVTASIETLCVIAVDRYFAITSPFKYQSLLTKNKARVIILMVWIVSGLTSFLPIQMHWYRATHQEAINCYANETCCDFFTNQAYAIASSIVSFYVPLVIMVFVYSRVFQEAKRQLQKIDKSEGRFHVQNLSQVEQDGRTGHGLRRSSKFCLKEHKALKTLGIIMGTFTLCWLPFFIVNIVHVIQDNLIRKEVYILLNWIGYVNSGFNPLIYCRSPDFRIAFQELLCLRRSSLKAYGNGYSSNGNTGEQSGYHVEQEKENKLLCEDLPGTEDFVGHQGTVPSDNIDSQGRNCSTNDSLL
The target in assay [6] is AP-2 complex subunit beta (Homo sapiens) (UniProt P63010). As to the kind of experiment: beta-arrestin/AP2 interaction blockers – biochemical, validation set, GST-AP2 beads, flow cytometry, pilot screen (AID 504541;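 active = inhibition above 54%, about 3 SD of non-fluorescent compounds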;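 note: AP2 carries R879A mutation and is captured from E. coli lysate; bead-bound FITC arrestin peptide fluorescence measuring arrestin peptide binding to AP2; 0% = DMSO wells and 100% = excess unlabeled arrestin peptide control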). Conditions: FITC arrestin peptide, at 10 µM, stronger effect = higher value, AP2 beta2 appendage fragment, R879A mutant.
Sequence of AP-2 complex subunit beta (Homo sapiens) (P63010 whole entry, looked up, the tested form may be a part, one chain of several): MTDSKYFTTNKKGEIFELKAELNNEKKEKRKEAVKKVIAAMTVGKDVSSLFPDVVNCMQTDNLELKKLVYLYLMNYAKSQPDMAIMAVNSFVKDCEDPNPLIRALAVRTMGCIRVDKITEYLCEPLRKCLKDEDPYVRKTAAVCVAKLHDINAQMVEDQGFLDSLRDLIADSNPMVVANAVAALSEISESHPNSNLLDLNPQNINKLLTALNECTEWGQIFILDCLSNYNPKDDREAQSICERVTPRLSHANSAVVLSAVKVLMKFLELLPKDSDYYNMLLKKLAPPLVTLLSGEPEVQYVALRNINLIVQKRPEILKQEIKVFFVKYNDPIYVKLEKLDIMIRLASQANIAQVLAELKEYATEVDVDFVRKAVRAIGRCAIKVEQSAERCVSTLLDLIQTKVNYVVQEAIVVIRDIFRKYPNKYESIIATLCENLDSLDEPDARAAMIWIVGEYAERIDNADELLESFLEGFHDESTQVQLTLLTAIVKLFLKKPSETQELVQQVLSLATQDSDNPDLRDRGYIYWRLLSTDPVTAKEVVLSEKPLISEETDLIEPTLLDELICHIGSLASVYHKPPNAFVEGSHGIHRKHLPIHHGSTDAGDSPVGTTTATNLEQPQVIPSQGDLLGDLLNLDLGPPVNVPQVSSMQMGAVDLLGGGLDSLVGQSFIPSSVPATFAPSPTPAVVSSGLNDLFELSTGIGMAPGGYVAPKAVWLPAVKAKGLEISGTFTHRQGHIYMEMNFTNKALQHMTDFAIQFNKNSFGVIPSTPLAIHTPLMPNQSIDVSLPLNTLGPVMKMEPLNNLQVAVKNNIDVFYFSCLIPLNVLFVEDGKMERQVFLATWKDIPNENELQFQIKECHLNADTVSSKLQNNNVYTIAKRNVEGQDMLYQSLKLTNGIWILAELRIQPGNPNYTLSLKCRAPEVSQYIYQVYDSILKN
Assay [7] is described as follows: cytosolic pH regulators acting via V-ATPase – S. cerevisiae, pHLuorin, HTS validation (AID 504600; in the data active = response above about 15%;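 note: plate controls were DMSO for no effect and reference compound for full effect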). Conditions: V-ATPase proton transport, at 10 µM, stronger effect = higher value.
For assay [8], the system named is anti-desmoglein-3 scFv antibody binding to human DSG3. As to the kind of experiment: blockers of pathogenic pemphigus antibody–desmoglein-3 binding – biochemical, validation compound set, bead-based, flow cytometry, pilot screen (AID 588368).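 Note: signal is the median channel fluorescence of bead-bound GFP antibody.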 To be noted: Protein G beads, DSG3-Fc, scFv-GFP binding, at 10 µM, stronger effect = lower value.
Assay [9] is described as follows: Nile Red efflux blockade in pump-expressing yeast – validation compound set, multiplex, phenotypic, pilot screen (AID 588506;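 active = efflux inhibition above 0.42, the validation set average plus 4 SD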;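 note: Nile Red retained in cells so higher fluorescence means more efflux inhibition; 0 = negative control wells and 1 = enniatin B 25 µM full block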). Conditions: S. cerevisiae pump-expressing triplex, Nile Red efflux flow cytometry; at 10 µM; stronger effect = higher value; the pumps come from Candida albicans.
Assay [10] deals with ATP-binding cassette sub-family B member 6 (Homo sapiens) (UniProt Q9NP58). As to the kind of experiment: blockers of ABCB6-driven porphyrin uptake – K562-ABCB6 cells, flow cytometry, validation set, pilot screen (AID 588550;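 active = inhibition above the screen-wide mean plus 3 SD, about 51%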;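 note: 0% = DMSO wells and 100% = benzethonium chloride 70 µM positive control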). Conditions: K562-ABCB6 porphyrin accumulation, 1 h, at 10 µM, stronger effect = higher value.
Sequence of ATP-binding cassette sub-family B member 6 (Homo sapiens) (Q9NP58 whole entry, looked up): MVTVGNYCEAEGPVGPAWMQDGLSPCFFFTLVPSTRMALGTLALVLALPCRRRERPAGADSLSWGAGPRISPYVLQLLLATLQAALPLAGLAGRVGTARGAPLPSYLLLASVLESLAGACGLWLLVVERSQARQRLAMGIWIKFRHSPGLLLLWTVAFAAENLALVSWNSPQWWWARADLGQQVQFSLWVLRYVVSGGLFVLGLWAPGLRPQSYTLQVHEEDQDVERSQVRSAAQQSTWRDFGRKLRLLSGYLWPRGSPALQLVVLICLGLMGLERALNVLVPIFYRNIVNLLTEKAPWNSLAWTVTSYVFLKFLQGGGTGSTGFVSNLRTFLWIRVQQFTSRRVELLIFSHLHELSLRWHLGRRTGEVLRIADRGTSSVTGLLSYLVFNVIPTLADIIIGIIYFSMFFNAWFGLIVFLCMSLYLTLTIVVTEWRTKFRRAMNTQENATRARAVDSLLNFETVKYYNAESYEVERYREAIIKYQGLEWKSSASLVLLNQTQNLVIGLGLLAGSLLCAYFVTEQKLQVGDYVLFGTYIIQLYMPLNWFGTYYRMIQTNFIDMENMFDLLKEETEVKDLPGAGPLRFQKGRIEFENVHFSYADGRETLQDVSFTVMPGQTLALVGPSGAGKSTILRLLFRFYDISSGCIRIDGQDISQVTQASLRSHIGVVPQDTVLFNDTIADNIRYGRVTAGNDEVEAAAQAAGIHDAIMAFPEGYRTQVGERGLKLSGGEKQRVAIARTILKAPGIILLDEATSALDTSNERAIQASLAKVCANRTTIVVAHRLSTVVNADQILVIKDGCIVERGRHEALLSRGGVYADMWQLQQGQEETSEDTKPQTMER
A short description of assay [11]: AML differentiation inducers, ER-HoxA9 marrow cells – cell-based, GFP/MAC1 double positive, flow cytometry, validation set, primary screen (AID 588685;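 active = differentiation response of at least 50%, scaled between solvent and reference control, from cells with both markers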;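 note: compound exposure lasts four days before antibody staining and flow analysis; 0% = DMSO wells and 100% = 5 µM fulvestrant positive control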). Conditions: stronger effect = higher value, normalized: vehicle 0, fulvestrant 100.

Sequence of Integrin beta-1 (Homo sapiens) + Integrin alpha-4 (Homo sapiens) (P05556 whole entry, looked up): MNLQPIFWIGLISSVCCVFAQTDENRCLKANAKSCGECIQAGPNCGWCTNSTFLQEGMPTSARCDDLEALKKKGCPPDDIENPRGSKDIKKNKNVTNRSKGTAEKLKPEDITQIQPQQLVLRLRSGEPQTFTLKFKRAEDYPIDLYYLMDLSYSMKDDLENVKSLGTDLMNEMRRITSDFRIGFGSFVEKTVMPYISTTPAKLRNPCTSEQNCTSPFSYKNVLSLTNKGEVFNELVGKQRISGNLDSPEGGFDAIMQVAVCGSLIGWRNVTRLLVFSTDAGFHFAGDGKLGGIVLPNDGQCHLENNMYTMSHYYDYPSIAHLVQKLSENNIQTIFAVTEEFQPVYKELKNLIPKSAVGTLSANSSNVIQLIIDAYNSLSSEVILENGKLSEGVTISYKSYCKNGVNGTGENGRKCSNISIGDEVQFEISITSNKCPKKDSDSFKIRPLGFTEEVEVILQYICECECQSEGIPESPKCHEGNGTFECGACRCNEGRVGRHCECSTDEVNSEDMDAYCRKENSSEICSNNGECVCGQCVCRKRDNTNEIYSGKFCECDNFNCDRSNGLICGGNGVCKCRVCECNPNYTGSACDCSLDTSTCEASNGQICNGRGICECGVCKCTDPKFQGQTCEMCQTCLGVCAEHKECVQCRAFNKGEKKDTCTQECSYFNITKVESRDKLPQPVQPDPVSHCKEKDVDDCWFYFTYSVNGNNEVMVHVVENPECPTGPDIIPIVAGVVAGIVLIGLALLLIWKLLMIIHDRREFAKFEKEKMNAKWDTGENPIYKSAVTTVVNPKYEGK
Sequence of Integrin beta-1 (Homo sapiens) + Integrin alpha-4 (Homo sapiens) (P13612 whole entry, looked up): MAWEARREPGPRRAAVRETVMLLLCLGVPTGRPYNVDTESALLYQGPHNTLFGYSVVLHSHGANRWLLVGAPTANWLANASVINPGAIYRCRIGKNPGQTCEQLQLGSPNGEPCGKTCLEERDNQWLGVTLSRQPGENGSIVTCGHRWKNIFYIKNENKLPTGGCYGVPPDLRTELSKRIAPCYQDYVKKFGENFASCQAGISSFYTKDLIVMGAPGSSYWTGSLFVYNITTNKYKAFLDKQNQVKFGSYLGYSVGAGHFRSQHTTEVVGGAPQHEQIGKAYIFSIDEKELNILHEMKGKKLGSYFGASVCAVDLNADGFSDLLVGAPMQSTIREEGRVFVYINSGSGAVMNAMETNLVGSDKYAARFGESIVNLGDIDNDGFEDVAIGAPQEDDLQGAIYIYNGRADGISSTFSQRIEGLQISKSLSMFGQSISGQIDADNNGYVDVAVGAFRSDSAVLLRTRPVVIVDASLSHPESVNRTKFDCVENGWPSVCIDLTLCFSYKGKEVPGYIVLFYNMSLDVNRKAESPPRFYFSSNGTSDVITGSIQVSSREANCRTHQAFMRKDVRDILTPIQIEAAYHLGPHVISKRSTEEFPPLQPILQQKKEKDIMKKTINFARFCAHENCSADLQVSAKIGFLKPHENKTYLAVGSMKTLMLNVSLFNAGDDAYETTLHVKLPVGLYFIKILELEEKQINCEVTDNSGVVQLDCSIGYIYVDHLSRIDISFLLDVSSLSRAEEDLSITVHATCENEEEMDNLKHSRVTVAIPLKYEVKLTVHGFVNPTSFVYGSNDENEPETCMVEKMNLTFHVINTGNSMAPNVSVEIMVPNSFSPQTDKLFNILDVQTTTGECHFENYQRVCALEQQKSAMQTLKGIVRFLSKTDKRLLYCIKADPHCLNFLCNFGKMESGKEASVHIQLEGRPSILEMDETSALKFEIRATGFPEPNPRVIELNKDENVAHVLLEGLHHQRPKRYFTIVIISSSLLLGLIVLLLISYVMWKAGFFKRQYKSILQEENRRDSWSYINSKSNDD

In [1], `NC(N)=NC(=O)c1nc(Cl)c(N)nc1N` showed a double positive events of 62.4%. Moreover, in [1], the vesicle binding response is 206% (inactive). Further, the inhibition (as a rule, the drop in the measured response relative to a control, in per cent) in assay [2] was 7.4% (inactive); in [6], -4.43% (inactive); in assay [10], -2% (inactive). Moreover, the superoxide response (% of plate) in assay [3] was 87% (inactive). Moreover, in assay [4], the aptamer binding inhibition is 0% (inactive). Further, the response is -22.4% (inactive) in assay [5] and -1.82% (inactive) in assay [7]. In addition, the binding (% of control) in [8] is 104% (inactive). For the same compound, the efflux inhibition (fraction of control) in assay [9] is -0.04 (inactive). Moreover, the differentiation response in assay [11] was -3.02% (inactive).

In assay [1], `COc1ccc(O)c(N)c1` registered a double positive events of 70.2%. For the same compound, the vesicle binding response in assay [1] was 381% (inactive). In addition, the inhibition is -22.3% (inactive) in [2], 20.1% (inactive) in [6] and 7% (inactive) in assay [10]. The superoxide response (% of plate) in assay [3] was 104% (inactive). For the same compound, the aptamer binding inhibition in assay [4] is 5% (inactive). The response is 76.4% (active) in assay [5] and 3.74% (inactive) in assay [7]. Besides, the binding (% of control) in [8] was 99.1% (inactive). For the same compound, the efflux inhibition (fraction of control) in assay [9] was -0.1 (inactive). For the same compound, the differentiation response in assay [11] is -0.8% (inactive).

Turning to `CCOC(=O)/C=C1\NC(C)(C)Cc2cc(OC)c(OC)cc21`, the double positive events in [1] amounted to 59.2%. In addition, the vesicle binding response in assay [1] was 271% (inactive). Moreover, the inhibition in [2] was 5.03% (inactive); in assay [6] it was -4.08% (inactive); in assay [10], 7% (inactive). The superoxide response (% of plate) in [3] was 102% (inactive). For the same compound, the aptamer binding inhibition in assay [4] is 4% (inactive). Besides, the response was 9.33% (inactive) in assay [5] and -1.95% (inactive) in assay [7]. Further, in assay [8], the binding (% of control) was 101% (inactive). Further, in assay [9], the efflux inhibition (fraction of control) is 0.08 (inactive). The differentiation response in assay [11] was 31.2% (inactive).

In assay [1], `CC(C)c1ccc2[nH]c3c(c2c1)CCCC3=O` had a double positive events of 59.4%. For the same compound, the vesicle binding response in [1] is 113% (inactive). The inhibition in assay [2] is 4.27% (inactive); in assay [6], 0.1% (inactive); in assay [10] it was 27% (inactive). For the same compound, the superoxide response (% of plate) in assay [3] is 97.7% (inactive). The aptamer binding inhibition in assay [4] is 2% (inactive). The response is 11.3% (inactive) in [5] and 1.31% (inactive) in assay [7]. Further, in [8], the binding (% of control) was 102% (inactive). Moreover, the efflux inhibition (fraction of control) in [9] was 0.04 (inactive). Also, the differentiation response in assay [11] was -1.65% (inactive).

In the case of `Fc1cccc(Cc2noc(CN3CCN(c4cnccn4)CC3)n2)c1`, in [1], the double positive events came to 56.6%. Further, the vesicle binding response in assay [1] was 45.8% (inactive). Moreover, the inhibition in [2] is -3.57% (inactive); in assay [6], 56.4% (active); in [10], 0% (inactive). The superoxide response (% of plate) in [3] was 108% (inactive). Also, the aptamer binding inhibition in assay [4] is -1% (inactive). Moreover, the response in [5] was -4.45% (inactive); in assay [7], -3.37% (inactive). The binding (% of control) in [8] is 97.4% (inactive). In addition, in assay [9], the efflux inhibition (fraction of control) was 0.11 (inactive). For the same compound, the differentiation response in assay [11] was 41.3% (inactive).

As to `C=CCc1ccc(OCC(O)COc2ccc(CC=C)cc2OC)c(OC)c1`, the double positive events in assay [1] was 58.6%. The vesicle binding response in assay [1] is 140% (inactive). The results for the inhibition in assay [2], in [6] and in assay [10] were 7.76% (inactive), 3.97% (inactive) and 4% (inactive), respectively. The superoxide response (% of plate) in [3] is 104% (inactive). Further, the aptamer binding inhibition in assay [4] is -1% (inactive). For the same compound, the results for the response in assay [5] and in assay [7] were 7.14% (inactive) and 2.47% (inactive), respectively. In addition, the binding (% of control) in assay [8] is 104% (inactive). In addition, the efflux inhibition (fraction of control) in assay [9] is 0.4 (inactive). Further, the differentiation response in assay [11] is 50.4% (active).

`O=C(NCc1ccccc1Cl)NC(=O)c1ccccc1` showed a double positive events in assay [1] of 62%. Further, the vesicle binding response in assay [1] was 221% (inactive). The inhibition in assay [2] was 6.46% (inactive); in assay [6], 8.1% (inactive); in [10] it was 7% (inactive). Moreover, the superoxide response (% of plate) in [3] is 115% (inactive). In addition, the aptamer binding inhibition in assay [4] was 4% (inactive). The values for the response in assay [5] and in assay [7] were 0.79% (inactive) and -5.42% (inactive), respectively. Besides, in [8], the binding (% of control) is 98.7% (inactive). In [9], the efflux inhibition (fraction of control) was 0.19 (inactive). Besides, the differentiation response in [11] is 1.64% (inactive).

The compound `COc1ccc(CCNC(=O)c2c(O)c3c([nH]c2=O)CCCC3)cc1` had a double positive events in assay [1] of 62.2%. Further, the vesicle binding response in assay [1] was 180% (inactive). Besides, the inhibition is 3.14% (inactive) in assay [2], -16.3% (inactive) in assay [6] and 1% (inactive) in assay [10]. Also, in [3], the superoxide response (% of plate) is 124% (inactive). Also, the aptamer binding inhibition in assay [4] was -6% (inactive). The response in [5] is -28.9% (inactive); in [7] it was 9.51% (inactive). Also, the binding (% of control) in [8] is 30.9% (active). For the same compound, the efflux inhibition (fraction of control) in assay [9] is 0 (inactive). Also, the differentiation response in assay [11] was -0.06% (inactive).

In assay [1], `C=CCNC(=S)N1CCc2c([nH]c3ccccc23)C1C` (stereo unspecified) returned a double positive events of 60.6%. The vesicle binding response in assay [1] is 194% (inactive). Besides, the figures for the inhibition in [2], in [6] and in assay [10] were 15.1% (inactive), -13.8% (inactive) and 15% (inactive), respectively. For the same compound, the superoxide response (% of plate) in assay [3] is 99% (inactive). In addition, the aptamer binding inhibition in assay [4] was -3% (inactive). Also, the response in assay [5] is -13% (inactive); in assay [7] it was 2.11% (inactive). For the same compound, the binding (% of control) in [8] was 102% (inactive). In addition, the efflux inhibition (fraction of control) in assay [9] was -0.09 (inactive). Besides, in [11], the differentiation response is -11.9% (inactive).

As for `OCC1(CCOc2ccccc2)CCN(CCCn2cccn2)CC1`, the double positive events in [1] came out at 62.6%. Further, the vesicle binding response in assay [1] is 287% (inactive). Moreover, the inhibition was 11.9% (inactive) in assay [2], -9.04% (inactive) in [6] and 4% (inactive) in assay [10]. For the same compound, the superoxide response (% of plate) in assay [3] was 86.7% (inactive). Moreover, the aptamer binding inhibition in [4] is 0% (inactive). The response is 22.2% (inactive) in assay [5] and 3.24% (inactive) in assay [7]. The binding (% of control) in assay [8] was 101% (inactive). In assay [9], the efflux inhibition (fraction of control) was -0.39 (inactive). Further, the differentiation response in assay [11] is 7.2% (inactive).

Consider `C[C@H](NC(=O)OC(C)(C)C)C(=O)NCC1CCC(C(=O)O)CC1` (stereo partly specified), for which the double positive events in [1] worked out at 58%. For the same compound, the vesicle binding response in assay [1] is 166% (inactive). In addition, the inhibition in assay [2] is 5.03% (inactive); in assay [6], -1.54% (inactive); in [10], 6% (inactive). Also, in assay [3], the superoxide response (% of plate) was 95.3% (inactive). Moreover, the aptamer binding inhibition in assay [4] is 6% (inactive). The values for the response in assay [5] and in assay [7] were -13.5% (inactive) and 1.21% (inactive), respectively. Moreover, in assay [8], the binding (% of control) is 99.5% (inactive). Further, the efflux inhibition (fraction of control) in assay [9] was -0.06 (inactive). Besides, the differentiation response in assay [11] was 0.8% (inactive).

In assay [1], `CCN(Cc1cnn(C)c1)Cc1nc(C(c2ccccc2)c2ccccc2)no1` gave a double positive events of 61.8%. Also, the vesicle binding response in [1] is 168% (inactive). The inhibition is 7.4% (inactive) in assay [2], -13.6% (inactive) in assay [6] and 1% (inactive) in assay [10]. For the same compound, in assay [3], the superoxide response (% of plate) is 120% (inactive). Further, the aptamer binding inhibition in [4] is -5% (inactive). For the same compound, the response in [5] is -21.6% (inactive); in [7] it was -8.11% (inactive). Also, in assay [8], the binding (% of control) is 98.8% (inactive). In addition, the efflux inhibition (fraction of control) in assay [9] was -0.04 (inactive). Besides, the differentiation response in assay [11] is 16.7% (inactive).

Take `CC(=O)OCC(OC(C)=O)C(OC(C)=O)C(OC(C)=O)C(=O)Nc1cccc(C)c1` (stereo unspecified): the double positive events in [1] turned out to be 59.9%. Moreover, the vesicle binding response in assay [1] was 153% (inactive). For the same compound, the results for the inhibition in assay [2], in assay [6] and in assay [10] were -4.52% (inactive), -4.4% (inactive) and 2% (inactive), respectively. Further, the superoxide response (% of plate) in assay [3] was 110% (inactive). Moreover, the aptamer binding inhibition in assay [4] is 3% (inactive). For the same compound, the figures for the response in [5] and in assay [7] were 4.29% (inactive) and 1.1% (inactive), respectively. Further, the binding (% of control) in assay [8] was 97% (inactive). The efflux inhibition (fraction of control) in assay [9] is -0.1 (inactive). Besides, the differentiation response in assay [11] is -10.4% (inactive).
